What all share (experiment): NCI-60 one-dose screen, 48 h (100 = growth as untreated, 0 = no growth, -100 = all killed)
Details in all cases: 10 µM unless noted

Test [1] concerns K-562 leukemia.
Test [2] has as its system MALME-3M melanoma.
For test [3], the system named is MDA-MB-231 breast.
Test [4] concerns RXF 393 renal.
Test [5] deals with SF-268 CNS.
In test [6] the test system is SF-295 CNS.
The subject of test [7] is SF-539 CNS.
Test [8] has as its system UACC-257 melanoma.
The subject of test [9] is M14 melanoma.
Test [10] relates to HCT-15 colon.
In test [11] the test system is HT29 colon.
Test [12] relates to SNB-75 CNS.
The subject of test [13] is SNB-19 CNS.
Test [14] has as its system U251 CNS.
Test [15] relates to PC-3 prostate.
Test [16] relates to SK-MEL-5 melanoma.
For test [17], the system named is UACC-62 melanoma.
Test [18] concerns LOX IMVI melanoma.
In test [19] the test system is SK-MEL-28 melanoma.
Test [20] has as its system SK-MEL-2 melanoma.

SMILES strings stand for the structures. Compounds without any hit were thinned out: in the full panel of roughly 83,000, 20% have a hit.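 Values shown are percent growth following 48 h exposure of cells in 96-well plates to a single concentration of compound; below 10 was considered active.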 A number with no mark means an inactive call. Active and inactive are the calls of the source.

With `Clc1ccc(-n2cnc3c(Cl)ncnc32)cc1Cl`, the growth in [1] is 61.1%; in [2], 85%; in test [3] it was 87.5%; in test [4] it was 97.3%; in [5], 78.3%; in [6], 119%. Also, the growth was 104% in [7]; 84.4% in test [8]; 48.4% in [9]; 60.4% in test [10]; 74.8% in [11]; 99.5% in test [12]. The growth in [13] was 91.5%; in test [14] it was 78.2%; in test [15], 110%; in test [16] it was 103%; in [17], 85.4%; in test [18], 36.6%. The growth in [19] is 64.1%; in test [20], 89.7%.
As to `COc1cc(OC)c2sc(-c3ccc(-n4cncc4-c4ccc(N)cc4)cc3)nc2c1`, the growth is 59.9% in [1]; 84.4% in test [2]; 87.3% in [3]; 81.5% in test [4]; 74.5% in [5]; 48.1% in [6]. For the same compound, the growth in test [7] was 84.6%; in test [8], 69.8%; in test [9], 76.4%; in [10], 69.7%; in [11], 62.6%; in test [12], 86.1%. Besides, the growth in [13] was 71.2%; in test [14], 59.3%; in test [15], 67.7%; in [16] it was 56.6%; in test [17], 96.6%; in test [18], 62.7%. Besides, the growth in [19] was 97.5%; in [20] it was 97.6%.
On to `CCOC(=O)c1ccccc1OC(=O)NNc1ccccc1`, for which the growth was 5.06% (active) in test [1]; 82.1% in test [2]; 81.3% in test [3]; 124% in test [4]; 65.6% in [5]; 49.1% in [6]. The growth in test [7] is 10.7%; in test [8], 85.8%; in test [9], 57.3%; in test [10] it was 46%; in [11], 109%; in [12], 78.9%. In addition, the growth in test [13] is 90.7%; in test [14], 83.2%; in test [15], 34.9%; in [16], 57.2%; in [17], 21.5%; in test [18] it was 73.5%. The growth in [19] was 93.6%; in [20], 33.2%.
In the case of `O=C(c1ccccc1)c1ccccc1Cl`, the growth was 100% in test [1]; 102% in [2]; 105% in test [3]; 111% in [4]; 109% in test [5]; 110% in [6]. Also, the growth in [7] is 100%; in [8], 97.8%; in test [9], 101%; in test [10] it was 104%; in test [11], 92.9%; in test [12] it was 88.8%. The growth in test [13] was 97.1%; in test [14], 99%; in [15], 96.1%; in [16], 105%; in test [17], 99.6%; in [18], 107%. The values for the growth in test [19] and in test [20] were 103% and 100%, respectively.
With `O=C(Nc1cccc(-n2cc(-c3ccncc3)c(-c3ccc(O)c(Cl)c3)n2)c1)Nc1ccc(Cl)c(C(F)(F)F)c1`, the growth in test [1] is 4.8% (active); in test [2] it was -24% (active); in test [3], -34.8% (active); in [4], -21% (active); in test [5], 3.1% (active); in test [6], -25.7% (active). Besides, the growth in test [7] is -19.3% (active); in [8] it was -19.5% (active); in [9], -34% (active); in test [10] it was 17.3%; in test [11], 21.6%; in test [12] it was -12% (active). The growth in test [13] was 33.1%; in test [14], -64.4% (active); in test [15] it was -22.6% (active); in test [16] it was -35.9% (active); in test [17], -38.9% (active); in [19] it was -12.8% (active).
For the compound `COc1cccc(CCC2C(=O)CCCC2=O)c1`, the growth is 109% in test [1]; 115% in test [2]; 114% in test [3]; 134% in test [4]; 98.1% in [5]; 118% in test [6]. Also, the growth in test [7] is 98.8%; in [8], 108%; in test [9] it was 113%; in test [10] it was 108%; in [11] it was 111%; in test [12], 108%. Besides, the growth in test [13] was 96.8%; in test [14], 109%; in test [15] it was 104%; in test [16], 104%; in test [17], 103%; in test [18], 117%. In addition, the results for the growth in test [19] and in test [20] were 119% and 112%, respectively.
Take `CC/C(=C\c1ccc(N(C)C)cc1)c1ccncc1`: the growth in test [1] is 16.2%; in test [2], 9.47% (active); in test [3] it was 51.6%; in test [4], 91.1%; in test [5], 71.7%; in [6] it was 49%. Moreover, the growth in test [7] is 58.6%; in [8], 75%; in test [9] it was 29.6%; in test [10] it was 37.5%; in test [11], 14.6%; in test [12] it was 39.2%. Also, the growth was 64.5% in test [13]; 29.3% in [14]; 65.4% in test [15]; 32.5% in test [16]; 44% in test [17]; 41.5% in [18]. Besides, the growth is 65.4% in [19] and 49.9% in [20].
As to `CC1SC(c2c(Cl)cccc2Cl)N(NC(=O)c2[nH]c3ccc(F)cc3c2-c2ccccc2)C1=O` (configuration not stated), the growth in test [1] was 71.6%; in [2], 1.97% (active); in test [3], 0.445% (active); in test [4], 26.5%; in test [5] it was 44.3%; in [6], 6.65% (active). Further, the growth was 71.5% in [7]; 93.9% in test [8]; 62.8% in test [9]; 65.1% in test [10]; 34.8% in [11]; -53% (active) in test [12]. Besides, the growth in [13] was 37.4%; in [14], 10.7%; in test [15], 32.2%; in [16], 54.6%; in test [17] it was 74.8%; in test [19] it was 71.2%. The growth in test [20] is 72%.

For the origin of these results see PubChem BioAssay (NCI).
